Hit rate of the full screen: of about 220,000 compounds, about 2,000 (0.91%) were called active. Another 2% or so got no clear call; they are omitted. These entries were drawn from the full list. Results with a measured potency or affinity are listed apart. A number with no mark means an inactive call. Rule as the data show it: inconclusive = inhibition above about 80% without an active follow-up result; inactive = below that; test concentration not stated here.
test: M. tuberculosis H37Rv growth inhibitors, H37Rv strain (AID 1626); settings: hits give high values, concentration not given here;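 also: bacteria incubated seven days before Alamar blue readout; 0% = bacteria only wells and 100% = bacteria with antibiotic wells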

Compared with `CCS(=O)(=O)c1nc(S(=O)(=O)c2ccc(C)cc2)c(NCCCN(C)C)s1`, `CCN(CC(=O)NCc1cccs1)C(=O)c1ccc(S(=O)(=O)N(C)C)cc1` is higher in inhibition: -3.12% for the first, 2.21% for the second.

Going from `Cc1cccc(C(=O)N(c2ccccn2)C(C)c2ccco2)c1` (stereo not given) to `CCc1cccc2c(C(=O)COC(=O)c3ccccc3)c[nH]c12`, the inhibition rises from -1.89% to 7.6%.

Compared with `CC(c1ccccc1F)n1cc(C(=O)NCc2ccncc2)nn1` (stereo not given), `CC(C)c1ccc(CNC(=O)CCc2ccccc2)cc1` is higher in inhibition: -6.06% for the first, 6.15% for the second.

Compared with `O=C(NNC(=O)c1cc2cc(OC(F)(F)F)ccc2[nH]1)c1cccc(C(F)(F)F)c1`, `O=C(NCc1cccc(C(F)(F)F)c1)c1cc(Cl)ccc1Cl` is higher in inhibition: 0.47% for the first, 15% for the second.

Going from `CN(C)S(=O)(=O)c1ccc2c(c1)c(=O)c(C(=O)NCCCN1CCCCCC1)cn2C` to `O=S(=O)(c1ccc(Cl)c(S(=O)(=O)N2CCCC2)c1)N1CCCC1`, the inhibition falls from 0.45% to -11.7%.

Going from `O=C(COC(=O)c1ccccc1O)Nc1cc([N+](=O)[O-])ccc1Cl` to `O=C(COC(=O)c1ccc([N+](=O)[O-])s1)NCc1ccccc1`, the inhibition rises from -5.14% to 17.7%.

First: S=C(NC1CCCCC1)c1ccc2c(c1)OCO2
Second: O=C(Cn1nc(C(F)(F)F)c2c1CCCC2)Nc1ccc2c(c1)OCO2
The inhibition of the first is higher: 0.26% for the first, -0.66% for the second.

Going from `Cc1ccc(-n2cc(CNCCCn3cccn3)c(-c3cccc(C)c3)n2)cc1` to `CCN1CC(CN(C)Cc2cn(-c3ccc(C)cc3)nc2-c2cccc(C)c2)CC1=O` (stereo not given), the inhibition falls from 69.4% to 13.5%.

First: CCCCOC(=O)c1ccc(N)cc1
Second: CCc1cccc2c(C(=O)COC(=O)c3ccc(O)cc3)c[nH]c12
The inhibition of the first is higher: 78.1% for the first, 2.75% for the second.

Going from `CC(C)OC(=O)c1ccc(NC(=O)c2ccccc2)cc1` to `COc1cccc(C(=O)Nc2ccc(NC(C)=O)cc2)c1`, the inhibition falls from 69.1% to -16.8%.

Compared with `CCC(=O)Nc1cccc2c1C(=O)N(C)C2=O`, `CCC(=O)Nc1ccc2nc(C)n(CC(=O)Nc3ccccc3)c(=O)c2c1` is higher in inhibition: -8.82% for the first, -7.72% for the second.

First: COc1ccc(CCNC(=O)Cc2nn(C)c(=O)c3ccccc23)cc1OC
Second: CCCC1=NN(C(=O)Cc2ccc(OC)c(OC)c2)C(O)(C(F)(F)F)C1 (stereo not given)
The inhibition of the first is lower: 1% for the first, 7.79% for the second.

First: Cc1nnc(NC(=O)CSc2nnc(Cc3cccn3C)n2-c2cccc(C(F)(F)F)c2)s1
Second: Cc1ccc(NC(=O)CSc2nnc(-c3n[nH]c4ccccc34)n2-c2ccccc2)c(C)c1
The inhibition of the first is lower: 4.46% for the first, 14.9% for the second.

Going from `CC(C)CN(C(=O)COC(=O)c1ccc(-c2ccccc2)cc1)C1CCS(=O)(=O)C1` (stereo not given) to `CC1Cc2ccccc2N1C(=O)COC(=O)c1ccc(O)cc1` (stereo not given), the inhibition falls from 4.21% to 2.09%.

Compared with `COc1ccc2cc(C(c3nnnn3CCc3ccccc3)N3CCC(O)CC3)c(=O)[nH]c2c1` (stereo not given), `CCc1ccc2[nH]c(=O)c(C(c3nnnn3CCOC)N3CCN(c4ccccc4)CC3)cc2c1` (stereo not given) is lower in inhibition: 4.28% for the first, 2.21% for the second.

Compared with `O=C(Cn1c(-c2cscn2)nc2ccccc21)Nc1ccc2ccccc2c1`, `O=C(CSCc1ccc(C(=O)O)cc1)Nc1ccc2ccccc2c1` is higher in inhibition: 5.71% for the first, 35.7% for the second.

Going from `CC(=O)NCCn1c(SCC(=O)c2ccc(Cl)cc2)nc2ccccc2c1=O` to `Cc1ccccc1OCc1nnc(SCC(=O)NCc2ccccc2)n1C`, the inhibition rises from -2.5% to 2.63%.

First: Cc1ccc(NC(=O)c2ccc([N+](=O)[O-])cc2Cl)nc1
Second: CCOc1ccc(NC(=O)CNc2ccc(C)cc2Cl)cc1
The inhibition of the first is higher: 1.78% for the first, -1.87% for the second.

First: Cc1c(C(=O)N2CCCCC2)sc(NC(=O)C2CC2)c1C#N
Second: Cc1c(C(=O)N2CCCCC2)sc(NC(=O)C(C)C)c1C#N
The inhibition of the first is higher: -1.68% for the first, -2.5% for the second.

First: COc1ccc(-c2oc3ccccc3c(=O)c2OC(C)=O)cc1
Second: O=C(O)COc1c(-c2ccco2)oc2ccccc2c1=O
The inhibition of the first is higher: 67.5% for the first, -8.35% for the second.

Going from `CCC(C)NS(=O)(=O)c1ccc(NC(C)=O)cc1` (stereo not given) to `Cc1cc(C)nc(SCC(=O)Nc2ccc(S(=O)(=O)Nc3onc(C)c3C)cc2)n1`, the inhibition falls from -1.33% to -9.62%.

First: CC(C)OCC(O)CS(=O)Cc1ccccc1 (stereo not given)
Second: O=C(O)CSCC(=O)NCc1ccccc1
The inhibition of the first is lower: -8.07% for the first, -2.1% for the second.

Compared with `N=c1c2c(ncn1Cc1ccco1)Oc1ccc3ccccc3c1C2c1ccccc1` (stereo not given), `COc1ccc(C2c3ccc4ccccc4c3Oc3ncn(Cc4ccco4)c(=N)c32)cc1OC` (stereo not given) is lower in inhibition: 20.9% for the first, 8.86% for the second.

First: Cc1cnc(C(=O)OCC(=O)Nc2ccc(Oc3ccccc3)cc2)cn1
Second: Cc1ccc(NC(=O)CCC(=O)NNC(=O)COc2ccccc2)c(C)c1
The inhibition of the first is higher: 38% for the first, 2.24% for the second.

First: Cc1ccc2c(c1)c1ncnc(N3CCN(c4ccccc4)CC3)c1n2C
Second: Cc1ccc2c(c1)c1ncnc(N3CCC4(CC3)OCCO4)c1n2C
The inhibition of the first is higher: 0.76% for the first, -2.11% for the second.

First: Fc1ccc2[nH]c3c(N4CCc5ccccc5C4)ncnc3c2c1
Second: Brc1ccc2[nH]c3c(N4CCc5ccccc5C4)ncnc3c2c1
The inhibition of the first is lower: 4.31% for the first, 5.42% for the second.

Compared with `COc1cccc(NC(=O)CN2CCN(S(=O)(=O)c3ccc(F)cc3)CC2)c1`, `CC(=O)c1ccc(N2CCN(C(=O)C3(S(=O)(=O)c4ccc(Cl)cc4)CC3)CC2)cc1` is higher in inhibition: -7.83% for the first, 1.33% for the second.

First: O=C1/C(=C\c2ccc(Cl)c(Cl)c2)N2CCC1CC2
Second: CN1C(=O)C(=Cc2ccc(N3CCOCC3)o2)C(=O)N(C)C1=O
The inhibition of the first is higher: 15.2% for the first, 5.8% for the second.

Compared with `COc1ccc(NCC(=O)Nc2ccc(Br)cc2F)c(OC)c1`, `COc1ccc(Cl)cc1NC(=O)CNc1ccc(F)cc1C` is lower in inhibition: 75.1% for the first, 6.38% for the second.

Going from `Cc1ccc(NC(=O)C(=O)NCCOc2ccc(Cl)cc2)c(C)c1` to `Cc1ccc(NC(=O)CNc2ccc(OC(C)C)cc2)c(C)c1`, the inhibition rises from 7.98% to 46.8%.

Going from `CCOc1ccc(OCCC(=O)Nc2ccc(F)cc2C)cc1` to `CCOC(=O)Nc1ccc(C)cc1C`, the inhibition rises from -6.9% to 0.47%.

Going from `C[C@@H]1CC[C@]2(O[C@@H](CCO)C[C@@H](O)[C@@H]2O)O1` to `O=C(Nc1cccc2ncccc12)C12CC3CC(CC(C3)C1)C2`, the inhibition falls from -6.09% to -10%.

Going from `Cc1nc2sc(C(c3cccc(F)c3)N3CCC(C)CC3)c(O)n2n1` (stereo not given) to `Cc1cc2c(sc3ccccc32)c(C)n1`, the inhibition rises from -7.23% to 5.03%.

First: Cc1cc(N2CCN(C)CC2)nc2ccc(NC(=S)N3CCCCC3)cc12
Second: CC(=O)Nc1sc2c(c1CN1CCN(C)CC1)CCCC2
The inhibition of the first is higher: 30.4% for the first, -1.53% for the second.

Compared with `CN(C(=O)COc1ccc(S(=O)(=O)N2CCOCC2)cc1[N+](=O)[O-])C1CCS(=O)(=O)C1` (stereo not given), `COc1ccc(NC(=O)c2cccnc2N2CCOCC2)cc1` is higher in inhibition: -7.08% for the first, 4.7% for the second.

First: COc1ccccc1NC(=S)N(CCCN1CCOCC1)Cc1cccs1
Second: O=C(OCC(=O)N1CCc2ccccc21)c1cccnc1
The inhibition of the first is higher: -3.58% for the first, -5.16% for the second.

Compared with `Cc1[nH]c2ccccc2c1C(=O)COC(=O)c1ccc([N+](=O)[O-])s1`, `O=C(OCC(=O)N1CCCc2ccccc21)c1ccc(Cl)nc1` is lower in inhibition: 99.3% for the first, 60.1% for the second.

Compared with `CCN(C(=O)CCCC(=O)N(CC)c1ccccc1)c1ccccc1`, `CCN(CC)C(=N)/C(C#N)=N/Nc1ccccc1` is lower in inhibition: -1.06% for the first, -13.5% for the second.

First: CC(C)(C)CN1CCNC(=O)C1CC(=O)N1CCN(c2ccccc2)CC1 (stereo not given)
Second: CCOC(=O)C[C@H]1c2ccccc2S(=O)(=O)N1c1cccc(OC)c1
The inhibition of the first is higher: -2.51% for the first, -8.13% for the second.

Compared with `CC1=Nc2ccccc2/C1=C\c1nc(-c2ccc(F)cc2)oc1O`, `CC1=Nc2ccccc2/C1=C\c1nc(-c2ccccc2)oc1O` is lower in inhibition: 54.8% for the first, 3.61% for the second.

First: CC(C)(C)CC(C)(C)NC(=O)CSCC(=O)Nc1ccc2ccccc2c1
Second: CC1Cc2ccccc2N1C(=O)COC(=O)CNC(=O)c1ccc(Br)o1 (stereo not given)
The inhibition of the first is higher: -8.35% for the first, -10.5% for the second.

Going from `Cn1cccc1C(=O)NC(=O)COC(=O)CNC(=O)c1ccc(Cl)cc1Cl` to `CC1Cc2ccccc2N1C(=O)COC(=O)c1cccnc1Cl` (stereo not given), the inhibition rises from -13% to 3.35%.

Going from `CCOc1ccc(C2=NNC(c3cccnc3)=Nc3ccc(OC)cc32)cc1` to `COc1ccc(C(=O)ON=C2C=C(C)C(=O)C(C)=C2)cc1`, the inhibition falls from 1.63% to -2.82%.

Compared with `N#CCCn1c(C(C#N)(CCC#N)CCC#N)nc2ccccc21`, `Cc1cc(C(=O)OCC(=O)N2c3ccccc3CC2C)c(C)o1` (stereo not given) is higher in inhibition: -2.99% for the first, 7.82% for the second.

Going from `COc1ccc(S(=O)(=O)N=C2C=C(C)C(=O)C(C)=C2)cc1` to `COc1ccc(Cl)cc1Nc1nc(C)cc(C)c1C(N)=O`, the inhibition rises from -5.5% to -2.67%.

First: COc1cc(C(C(=O)NC(C)(C)C)N(Cc2ccc3c(c2)OCO3)C(=O)c2cnccn2)cc(OC)c1OC (stereo not given)
Second: NC(=O)CC[C@@H]1NC(=O)[C@@H]2CCCN2C(=O)c2cc([N+](=O)[O-])cc(I)c2NCCCC[C@@H](C(=O)NC(CC(=O)O)C(N)=O)NC1=O (stereo not given in full)
The inhibition of the first is lower: -6.38% for the first, 0.47% for the second.

First: CC(=O)Nc1sc2c(c1CN1CCCC1)CCCC2
Second: O=Cc1ccc(N2CCCC2)o1
The inhibition of the first is lower: -3.09% for the first, 46.4% for the second.

`CC1CCCN(C(=O)Cn2cnc3c2c(=O)n(C)c(=O)n3C)C1` (stereo not given) showed an inhibition of 10.5%.

Source: PubChem BioAssay AID1626 (SRMLSC, 2009)
